Sampled rows, rich in hits. Any-hit rate of the full collection: about 0.43%.
N370S GC: inhibitors or activators of N370S glucocerebrosidase for Gaucher disease. N370S GC spleen homogenate, 4MU-glucoside fluorescence. Potency, µM (series often up to 59.4 µM), for inactives: at the highest dose activity change, negative = inhibition, hits mostly inhibitors. 330,000 tested, 0.092% active;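 also: potency is read from the fitted curve at half-maximal effect; 0% = full enzyme activity and -100% = no enzyme basal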
GAA spleen mod: inhibitors or activators of human alpha-glucosidase in spleen homogenate; Potency, µM (series often up to 79.9 µM), for inactives: at the highest dose activity change, negative = inhibition, actives largely listed as inhibitors; 240,000 tested, 0.006% active; P10253; human spleen homogenate, 4-MU-alpha-glucoside fluorescence;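 also: potency is read from the fitted curve at half-maximal effect; 0% = enzyme with vehicle and -100% = no enzyme basal signal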
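Human spleen homogenate (1 ug) incubated with compounds and 1 mM 4-methylumbelliferyl-alpha-D-glucopyranoside in pH 5.0 citrate/phosphate buffer, 37 C, 40 min. Stopped at pH 10; 4-MU fluorescence (Ex 365/Em 440 nm); AC50 by Hill fit.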
GLA spleen mod: inhibitors or activators of human alpha-galactosidase in spleen homogenate; AID 2107; human spleen homogenate, 4MU-alpha-Gal fluorescence, 40 min; 240,000 tested, 0.008% active; P06280; Potency, µM (titrated, usually from 80 µM), for the others: at the top dose activity change, negative = inhibition, actives largely listed as inhibitors;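 also: potency is read from the fitted curve at half-maximal effect; 0% = enzyme with vehicle and -100% = no enzyme basal signal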
Target sequence (P06280 32-429 limits assumed): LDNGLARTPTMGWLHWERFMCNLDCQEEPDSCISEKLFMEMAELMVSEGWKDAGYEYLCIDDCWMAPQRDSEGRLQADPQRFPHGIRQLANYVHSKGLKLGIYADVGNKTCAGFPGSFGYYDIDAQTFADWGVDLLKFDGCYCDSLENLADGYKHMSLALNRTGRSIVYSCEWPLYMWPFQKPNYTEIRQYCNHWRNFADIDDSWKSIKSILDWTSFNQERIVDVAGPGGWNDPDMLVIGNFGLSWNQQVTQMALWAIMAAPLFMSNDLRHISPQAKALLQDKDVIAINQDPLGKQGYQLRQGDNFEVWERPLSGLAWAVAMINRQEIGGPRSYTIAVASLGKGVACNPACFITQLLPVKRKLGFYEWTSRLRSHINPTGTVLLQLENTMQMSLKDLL
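Fluorogenic readout (Ex 365/Em 440 nm) of 4-methylumbelliferone released from 1 mM 4-MU-alpha-galactoside by spleen homogenate, 40 min at 37C, pH 5.0. Data normalized to no-enzyme and enzyme controls; Hill-equation AC50 from compound titrations.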
GAA inhib: alpha-glucosidase (human) inhibition; P10253; purified human GAA, 4-MU-alpha-glucoside fluorescence; Potency, µM (series often up to 76.9 µM), inactives show top-dose activity change, negative = inhibition, actives largely listed as inhibitors; 200,000 tested, 0.005% active; AID 1466;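 also: potency is read from the fitted curve at half-maximal effect; plate controls were uninhibited enzyme wells for no effect and no-enzyme background for full effect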
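Compounds are titrated up to 77 uM against 4 nM human enzyme. Substrate 4-methylumbelliferyl-alpha-D-pyranoside (400 uM) reacts 20 min at room temperature in pH 5.0 buffer; liberated 4-methylumbelliferone is read at 440 nm.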
GLA inh pH 4.5: inhibitors of human alpha-galactosidase A at pH 4.5; activity change, negative = inhibition, % at 105 µM; P06280; purified enzyme, 4-MU-alpha-Gal fluorescence, pH 4.5; 230,000 tested, under 10 active;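 also: 0% = full activity with enzyme and -100% = basal without enzyme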
GAA glycogen mod: inhibitors or activators of human alpha-glucosidase glycogen cleavage; AID 2100; P10253; Potency, µM (doses to about 76.4 µM), for inactives: at the top dose activity change, negative = inhibition, actives largely listed as inhibitors; recombinant GAA, glycogen substrate, Amplex Red glucose oxidase fluorescence; 300,000 tested, 0.38% active;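 also: potency is read from the fitted curve at half-maximal effect; 0% = full enzyme reaction and -100% = no-enzyme basal signal; the screen sought inhibitors and activators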
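Recombinant human enzyme (4 nM); glycogen substrate; 37 C, 40 min, pH 5.0. Readout: coupled glucose oxidase/Amplex Red fluorescence.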
* hit, by the source's call; [ ] = remark or other dose. Calls follow the shape of the dose curve; as a rule, active = well fitted curve in the direction sought with a large enough effect; inconclusive = small, poorly fitted or top-dose-only effect, or another doubt; inactive = no such curve, though single readings can be large; an effect the other way counts as inactive or inconclusive.

How did CC(C)C(C(=O)O)N1C(=O)/C(=C/c2ccc(Br)cc2)SC1=S (centres undefined) do in these assays?
N370S GC: -7%; GAA spleen mod: -1%; GLA spleen mod: 5%

What do the screens show for `COc1ccc(-c2nc3ccc(C)cn3c2Nc2ccc3c(c2)OCO3)cc1`?
GAA glycogen mod: 18µM*

Results for Cc1cccc(NNC(=O)C2CCC2)c1 ?
N370S GC: 3%; GAA spleen mod: -1%; GLA spleen mod: 12%; GLA inh pH 4.5: 2; GAA glycogen mod: 7.9µM*

What do the screens show for `COc1cccc(NC(=O)CSc2nc(-c3ccccc3Cl)nc3c2Cc2c(CO)cnc(C)c2O3)c1`?
GAA glycogen mod: -9%[76.3 µM]

How did Cc1ccc(C)n1-c1ccc(-c2nnc3n2CCCCC3)s1 do in these assays?
N370S GC: 0%; GAA spleen mod: -3%; GLA spleen mod: 4%; GAA inhib: 2%; GLA inh pH 4.5: 1; GAA glycogen mod: 35µM*

How did C#CCOCCOCCOCCNc1nc(N2CCN(C(=O)CCCCCCCCCCNC(=O)[C@H]([C@@H](C)CC)n3cc(CCCCCN)nn3)CC2)nc(N2CCN(C(=O)CCCCCCCCCCNC(=O)[C@H]([C@@H](C)CC)n3cc(CCCCN=C(N)N)nn3)CC2)n1 do in these assays?
N370S GC: 18µM*

How did Nc1ccccc1C(=O)NNc1c2ccccc2nc2ccccc12 do in these assays?
N370S GC: inconclusive; GAA spleen mod: 1%; GLA spleen mod: 8%; GLA inh pH 4.5: -1; GAA glycogen mod: 40µM*

Results for C1=Cc2ccccc2Nc2ccccc21 ?
N370S GC: 3%; GAA spleen mod: -9%; GLA spleen mod: 4%; GLA inh pH 4.5: 1; GAA glycogen mod: 16µM*

Results for C#CCOCCOCCOCCNc1nc(N2CCOCC2)nc(N2CCN(C(=O)[C@H]([C@@H](C)CC)n3cc(CCCN=C(N)N)nn3)CC2)n1 ?
N370S GC: 4%; GAA spleen mod: -7%; GLA spleen mod: 11%; GAA inhib: 6%; GLA inh pH 4.5: -6; GAA glycogen mod: 3%

What do the screens show for `N#CCCn1c(=O)cnc2cnc(N3CCNCC3)nc21`?
N370S GC: -6%; GAA spleen mod: 3%; GLA spleen mod: -3%

Results for Cc1ccn2c(Nc3ccc4c(c3)OCO4)c(-c3ccco3)nc2c1 ?
GAA glycogen mod: 5µM*

What do the screens show for `CC(C)COc1ccc(C(=O)Nc2onc3c2CCCC3)cc1`?
GAA glycogen mod: -7%[76.3 µM]

Results for COC1/C=C/OC2(C)Oc3c(C)c(O)c4c(O)c(c(/C=N/N5CCN(C)CC5)c(O)c4c3C2=O)NC(=O)/C(C)=C/C=C/C(C)C(O)C(C)C(O)C(C)C(OC(C)=O)C1C (centres undefined) ?
N370S GC: -18%; GAA spleen mod: 8%; GLA spleen mod: 7%; GLA inh pH 4.5: -13

How did C[C@@H]1O[C@@H](Oc2c(-c3cc(O)c(O)c(O)c3)oc3cc(O)cc(O)c3c2=O)[C@H](O)[C@H](O)[C@H]1O do in these assays?
N370S GC: -6%; GAA spleen mod: -2%; GLA spleen mod: 22%; GAA inhib: -3%[15.4 µM]; GLA inh pH 4.5: -9; GAA glycogen mod: 3.2µM*

How did COc1cccc(/C=N/Nc2nc3ccccc3[nH]2)c1O do in these assays?
N370S GC: -18%; GAA spleen mod: -3%; GLA spleen mod: 4%; GLA inh pH 4.5: -2; GAA glycogen mod: inconclusive

What do the screens show for `Oc1ccc(Cl)cc1N=Cc1sc2ccccc2c1Cl`?
N370S GC: -15%; GAA spleen mod: 10%; GLA spleen mod: 7%; GAA inhib: 5%; GLA inh pH 4.5: 1; GAA glycogen mod: 2.8µM*

What do the screens show for `CC(=O)NC(=S)Nc1ccc(NC(=S)NC(=O)c2cccs2)cc1`?
N370S GC: 8%; GAA glycogen mod: -6%[76.3 µM]
